# According to the supplement of paper PMC7184167:
# Where a name gives a salt, the structure may show the parent alone.
# System: replication-induced senescent mouse newborn dermal fibroblasts (NBF)
# Experiment: relative cell viability of senescent cells (fraction); higher = less killing of senescent cells
# Conditions: 1 µM; 3 days
# Experimental: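 Replication-induced senescent newborn mouse skin fibroblasts (NBFs) in 24-well plates were treated with a Selleck FDA-approved drug library at 1 µM for 3 days.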
row,Compound,relative cell viability
1,C=C1/C(=C\C=C2/CCC[C@]3(C)[C@@H]([C@H](C)/C=C/[C@H](C)C(C)C)CC[C@@H]23)C[C@@H](O)C[C@@H]1O [Doxercalciferol],1.22
2,CC(C(=O)O)c1cccc(Oc2ccccc2)c1 (stereo not given) [Fenoprofen Calcium],1.13
3,COC(=O)C1=C(C)NC(C)=C(C(=O)OC(C)C)C1c1cccc2nonc12 (stereo not given) [Isradipine],0.977
4,C[C@@H]1CN(c2c(F)c(N)c3c(=O)c(C(=O)O)cn(C4CC4)c3c2F)C[C@H](C)N1 [Sparfloxacin],0.71
5,C[C@]1(O)C[C@@H](c2nc(-c3ccc4ccc(-c5ccccc5)nc4c3)c3c(N)nccn32)C1 [Linsitinib (OSI-906)],0.445
6,CC(=O)Oc1ccccc1C(=O)Nc1ncc([N+](=O)[O-])s1 [Nitazoxanide],0.698
7,CN(C)CCc1c[nH]c2ccc(C[C@H]3COC(=O)N3)cc12 [Zolmitriptan],0.999
8,OCCOCCN1CCN(C2=Nc3ccccc3Sc3ccccc32)CC1 [Quetiapine Fumarate],1.13
9,COc1cc2/c(=N/c3ccc(Br)cc3F)nc[nH]c2cc1OCC1CCN(C)CC1 [Vandetanib (ZD6474)],0.464
10,COc1ccc2[nH]c([S@@+]([O-])Cc3ncc(C)c(OC)c3C)nc2c1 [NEXIUM (esomeprazole magnesium)],1.07
11,COC(=O)Nc1nc2cc(C(=O)c3ccc(F)cc3)ccc2[nH]1 [Flubendazole],0.886
12,COC(=O)Nc1nc2cc([S+]([O-])c3ccccc3)ccc2[nH]1 (stereo not given) [Oxfendazole],1.04
13,Cc1cnc(NC(=O)C2=C(O)c3ccccc3S(=O)(=O)N2C)s1 [Meloxicam],1.17
14,CN(C)[C@@H](CCOc1cccc2ccccc12)c1ccccc1 [Dapoxetine HCl],1.08
15,Cc1cnc(C(=O)O)c[n+]1[O-] [Acipimox],0.938
16,CC(C)(C#N)c1cc(Cn2cncn2)cc(C(C)(C)C#N)c1 [Anastrozole],0.993
17,COc1ccc(-c2nc3cc(C4=NNC(=O)CC4C)ccc3[nH]2)cc1 (stereo not given) [Pimobendan],0.639
18,O=C(c1cc(Cc2n[nH]c(=O)c3ccccc23)ccc1F)N1CCN(C(=O)C2CC2)CC1,1.09
19,Nc1ccn([C@@H]2CS[C@H](CO)O2)c(=O)n1 [Lamivudine],0.759
20,N#C[C@@H]1C[C@@H]2C[C@@H]2N1C(=O)[C@@H](N)C12CC3CC(CC(O)(C3)C1)C2 [Saxagliptin],0.999

row,Compound,relative cell viability
1,CC(=O)OCC[N+](C)(C)C [Acetylcholine Chloride],0.052
2,Cc1nc2n(c(=O)c1CCN1CCC(c3noc4cc(F)ccc34)CC1)CCCC2O (stereo not given) [Paliperidone],1.04
3,CCN1CCN(C(=O)N[C@@H](C(=O)N[C@@H]2C(=O)N3C(C(=O)O)=C(CSc4nnnn4C)CS[C@H]23)c2ccc(O)cc2)C(=O)C1=O [Cefoperazone],1.03
4,CN(C)CCc1c[nH]c2ccc(Cn3cncn3)cc12 [Rizatriptan Benzoate],1.09
5,CCCCc1nc2cc(/C=C/C(=O)NO)ccc2n1CCN(CC)CC [Pracinostat (SB939)],1.01
6,CC(C)OC(=O)OCOP(=O)(CO[C@H](C)Cn1cnc2c(N)ncnc21)OCOC(=O)OC(C)C [Tenofovir Disoproxil Fumarate],0.84
7,C[C@]12C=CC(=O)N[C@@H]1CC[C@@H]1[C@@H]2CC[C@]2(C)[C@@H](C(=O)Nc3cc(C(F)(F)F)ccc3C(F)(F)F)CC[C@@H]12 [Dutasteride],0.986
8,Cc1ccc(NC(=O)C2(c3ccc4c(c3)OC(F)(F)O4)CC2)nc1-c1cccc(C(=O)O)c1 [VX-809 (Lumacaftor)],0.838
9,CN(C)CCOc1ccc(/C(=C(/CCCl)c2ccccc2)c2ccccc2)cc1 [Toremifene Citrate],0.956
10,CC1=C(/C=C/C(C)=C/C=C/C(C)=C/C(=O)O)C(C)(C)CCC1 [Tretinoin],0.466
11,CC(C(=O)O)c1ccc(C(=O)c2cccs2)cc1 (stereo not given) [Suprofen],0.929
12,CCOc1ccc(Cc2cc([C@@H]3O[C@H](CO)[C@@H](O)[C@H](O)[C@H]3O)ccc2Cl)cc1 [Dapagliflozin],1.2
13,Nc1ccc(O)c(C(=O)O)c1 [Mesalamine],0.351
14,CCOC(=O)C1=C(COCCN)NC(C)=C(C(=O)OC)C1c1ccccc1Cl (stereo not given) [Amlodipine Besylate],0.987
15,CCCNC(C)C(=O)Nc1ccccc1C (stereo not given) [Prilocaine],0.827
16,N=C(N)NC(=N)N1CCOCC1 [Moroxydine HCl],0.965
17,C[C@H](CCC(=O)O)[C@H]1CC[C@H]2[C@@H]3[C@@H](O)C[C@@H]4C[C@H](O)CC[C@]4(C)[C@H]3CC[C@]12C [Ursodiol],0.448
18,CN(C)c1cc(NC(=O)CNC(C)(C)C)c(O)c2c1CC1CC3C(N(C)C)C(=O)C(C(N)=O)=C(O)C3(O)C(=O)C1=C2O (stereo not given) [Tigecycline],0.694
19,C[C@]12CC[C@@H]3c4ccc(O)cc4CC[C@H]3[C@@H]1CC[C@@H]2O [Estradiol],1.13
20,CCOc1cc(CC(=O)N[C@@H](CC(C)C)c2ccccc2N2CCCCC2)ccc1C(=O)O [Repaglinide],0.978
